From PubChem BioAssay
The list is not random: actives were taken first. Their share in the collection is about 21%.
Pf growth 48h: Primary qHTS for delayed death inhibitors of the malarial parasite plastid, 48 hour incubation; P. falciparum luciferase growth in erythrocytes, 48 h; Potency, µM (titrated, usually from 28.7 µM), inactives show top-dose activity change, negative = inhibition, actives largely listed as inhibitors; actives 5.9% (n = 310,000); note: potency is the fitted concentration of half-maximal effect; % is set by controls: 0 for no effect and ±100 for the full control effect
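Firefly luciferase activity from engineered P. falciparum reports growth; inhibitors lower the luminescent signal. Cultures contained 2% hematocrit erythrocytes at 0.1% final parasitemia.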
NS1 function inh: qHTS Assay for Inhibitors of Influenza NS1 Protein Function. actives 0.4% (n = 270,000). Potency, µM (highest dose often 46.1 µM), inactives show top-dose activity, positive = more growth. AID 2326, 2010; calls by dose curve; note: potency is the fitted concentration of half-maximal effect; actives are rising curves; nearly all actives have a fitted effect of over 50% in size
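OD600 was taken as the measure of yeast growth restored by compound in an NS1-expressing S. cerevisiae strain. Cells had been washed out of glucose medium and diluted 1:100 into galactose -URA medium, pH 6.0.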
SARS PLP yeast: qHTS of Yeast-based Assay for SARS-CoV PLP | AID 485353, 2010 | Potency, µM (doses to about 32.9 µM), inactives show at the highest dose activity, positive = growth rescue, usual class: activators | S. cerevisiae expressing SARS-CoV PLpro, growth rescue | actives 0.19% (n = 330,000); calls by dose curve; note: potency is the fitted concentration of half-maximal effect; 0% is about no effect; nearly all actives have a fitted effect of over 55% in size
Shiga inhibitor: A qHTS for Small Molecule Inhibitors of Shiga Toxin. Vero cells, Shiga toxin protein synthesis inhibition reporter. AID 2315, 2010. inhibition, % at 38.7 µM. actives 9.2% (n = 290,000); in the data active = inhibition mostly above about 28%, no sharp cut-off; inactive = mostly below about 43%; note: 0% is about no effect
Cycloheximide cs: Cycloheximide Counterscreen for Small Molecule Inhibitors of Shiga Toxin; actives 12% (n = 300,000); cell reporter, cycloheximide protein synthesis inhibition counterscreen; AID 2314, 2010; max response, %; in the data active = max response mostly above about 13%, no sharp cut-off; inactive = mostly below about 14%; note: read at 38.3 µM for the half of the compounds with a filed dose; 0% is about no effect
Pf growth 96h: Primary qHTS for delayed death inhibitors of the malarial parasite plastid, 96 hour incubation. P. falciparum luciferase reporter growth, 96 h. Potency, µM (highest dose often 28.7 µM), inactives show at the top dose activity change, negative = inhibition, usual class: inhibitors. actives 6.9% (n = 320,000). AID 504834, 2011; note: potency is the fitted concentration of half-maximal effect; % is set by controls: 0 for no effect and ±100 for the full control effect
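Cell-based qHTS: luciferase-tagged P. falciparum in erythrocytes (2% hematocrit, 0.05% parasitemia final) incubated with compounds for 96 hours, 37 C, 5% CO2; luciferase detection reagent then added and luminescence measured.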
* marks the source's active call; other numbers are inactive results; i = inactive; u = inconclusive; x = not tested or not shown; [ ] = another dose, or the depositor's remark. Unless noted, calls come from the whole dose curve; as a rule, active = well fitted inhibition curve with a large enough effect; inconclusive = small, poorly fitted or top-dose-only effect, or another doubt; inactive = no such curve, though single readings can be large or run the other way.

SMILES	Pf growth 48h	NS1 function inh	SARS PLP yeast	Shiga inhibitor	Cycloheximide cs	Pf growth 96h
Cc1ccc(/C(O)=C2/C(=O)C(=O)N(c3ccccn3)C2c2ccc(F)cc2)cc1 (stereo unspecified)	-16%	13%	6%	66	19*	-25%
O=C1CCN(CCc2ccccc2)CCN1[C@H](CSc1ccc(Br)cc1)c1ccccc1	-1%	1%	3%	-3	-2	-2%
CC1CC2(CCCCC2)Nc2ccc3ccccc3c21 (stereo unspecified)	10µM*	-4%	2%	10	-2	-21%
O=c1c2cn[nH]c2nc(SCc2cc(=O)n3cc(Br)ccc3n2)n1-c1ccc(Br)cc1	12µM*	x	-4%	26	22*	-28%
CCNc1nc(NCC)nc(OCCOC(C)=O)n1	-6%	12%	-18%	14	1	4.1µM*
COc1cccc(/C=N/Nc2ccnc(=O)[nH]2)c1O	0.29µM*	3%	4%	56*	26*	0.23µM*
CC(=O)Nc1ccc(-c2cc(N)n(-c3ccccc3)n2)cc1	90%	25%	-2%	69*	64*	118%
O=C(O)c1ccccc1-c1csc(-c2ccccc2)n1	38%	2%	0%	79*	23*	49%
Cc1cccc(NC(=O)CCSc2ccccn2)c1	72%	2%	8%	74*	75*	116%
O=C1c2ccccc2C(=O)N1CCCc1c[nH]c2ccccc12	44%	0%	-8%	21	17*	57%
C[N+](C)(C)CCCSc1nc2ccccc2[nH]1	x	-1%	x	x	x	x
Cc1ccc(CN2C(=O)C(Cc3ccccc3)Nc3ncnc(N4CCN(c5ccccc5)CC4)c32)cc1 (stereo unspecified)	1.9µM*	x	-25%	x	x	4.7µM*
CC(=O)N1CCN(C(=O)CSc2nc3c(cnn3-c3ccccc3)c(=O)[nH]2)CC1	0%	-2%	2%	78*	38*	5%[5.75 µM]
COc1ccc(C(=O)Nc2sc3c(c2C(=O)O)CC(C)(C)OC3)cc1	22%	11%	18%	13	-3	16%
C/C(=N\NC(=O)c1nnn(-c2nonc2N)c1CSc1ccc(Cl)cc1)c1cccnc1	u	21%	2%	-10	0	48%
COc1ccc(C(=O)OC(C)CN2CCN(C)CC2)cc1OC (stereo unspecified)	13%	-8%	4%	10	4	0%
COC(=O)[C@@H]1CC[C@H](C)[C@@H](c2ccc(C)cc2)N1C(=O)c1ccc(/C=N/O[C@@H](C)c2cn([C@H](CO)Cc3ccccc3)nn2)cc1	3.7µM*	29%	6%	-7	-2	4.7µM*
Nc1nc(Nc2ccccc2)nc(NCc2ccco2)c1[N+](=O)[O-]	u	-17%	-6%	0	-2	u
O=C(CCCn1cc([N+](=O)[O-])cn1)Nc1cccnc1	-11%	-5%	-1%	4	-4	54%
CCOc1ncccc1C(=O)Nc1cccc(-c2nc3cccnc3s2)c1	0%	-73%	-2%	24	3	38%
Cc1csc(=Nc2c(C)n(C)n(-c3ccccc3)c2=O)n1Cc1ccccc1	-13%	2%	0%	22	2	-10%
O=C(N/N=C/c1ccc(OC(F)F)cc1)c1ccc(CSc2nc3ccccc3[nH]2)cc1	-28%	15%	u	15	11	13µM*
O=C1[C@H]2[C@@H](c3ccc(F)cc3)N3C(=O)N(c4ccc(Br)cc4)C(=O)[C@@]3(Cc3ccccc3)[C@H]2C(=O)N1C1CCCCC1	3.3µM*	u	9%	-6	1	3.7µM*
Cc1ccccc1NS(=O)(=O)c1ccc2[nH]cc(C(=O)NCCc3ccccc3)c(=O)c2c1	15µM*	x	2%	x	x	u
CCOc1cccc(C(=O)N/N=C/c2coc3ccccc3c2=O)c1	72%	-4%	u	-8	15	u
SMILES	Pf growth 48h	NS1 function inh	SARS PLP yeast	Shiga inhibitor	Cycloheximide cs	Pf growth 96h
CC1(C)CC(=O)c2sc(NC(=O)c3cccs3)nc2C1	21%	-22%[9.22 µM]	-23%	19	16*	-19%
CC(=O)N1c2ccc(S(=O)(=O)NCC3CCC(C(=O)N4CCCC(C)C4)CC3)cc2CC1C (stereo unspecified)	u	12%	1%	-5	-2	1.2µM*
Fc1ccc(-n2c(Cc3ccccc3)nnc2SCc2nc(-c3cccs3)no2)cc1	10µM*	-65%	-18%	-2	7	-27%
Cc1ccc(OCc2cc(C(=O)NCC(C)c3ccccc3)no2)cc1C (stereo unspecified)	18%	-5%	-2%	2	13	-26%
Cc1ccccc1OCCOC(=O)c1c(-c2ccccc2)noc1C	12µM*	-34%	-5%	-5	1	u
c1ccc(-c2nc(NCCCn3ccnc3)c3ccccc3n2)cc1	3.7µM*	-4%	1%	12	-4	8.3µM*
O=C(NCc1ccco1)c1ccccc1-c1nc(-c2ccc(F)cc2)no1	22%	-2%	0%	20	12	42%
CC(=O)Cc1nsc(Nc2ccccc2)n1	x	-2%	9%	20	12	15%
C=CCn1c(O)c(N=NC(=O)CNC(=O)c2ccco2)c2ccccc21	25%	10%	8%	31	-3	10%
O=C(O)c1ccc(-c2nc(-c3ccccc3)cs2)cc1	160%	x	-8%	41*	37*	i
CCNC(=O)/C(C#N)=C/c1c(N2CCN(Cc3ccc4c(c3)OCO4)CC2)nc2c(C)cccn2c1=O	7.4µM*	-11%	-8%	-19	-2	3.7µM*
COc1ccc(NC(=O)c2cc(-c3ccncc3)nc3ccccc23)c(OC)c1	x	x	-11%	x	x	x
CCOC(=O)c1ccc(S(=O)(=O)N2CCN(Cc3cc4c(cc3O)OCO4)CC2)cc1	-17%	x	2%	x	x	6%
Cc1cccc(NC(=O)c2cc(-c3cc(C)ccc3O)n[nH]2)c1	u	3%	-1%	108*	40*	u
O=C(Nc1ccccc1)N1CCC(c2ccccc2)C1 (stereo unspecified)	96%	-71%	9%	83*	39*	-26%
CCC(CC)CN1C(Nc2ccccc2)=NC[C@@H]1C	0%	-13%	-7%	-2	-1	8%
O=C(NC1CCN(C(=O)Nc2ccc(F)cc2)CC1)c1ccccc1F	1%	7%	-7%	-18	-6	16%
CN(CC1CCOCC1)C(=O)CC1C(=O)NCCN1Cc1ccccc1F (stereo unspecified)	-11%	-3%	-5%	11	-1	-7%
Cc1nn(-c2ccccc2)c(N)c1N=O	15%	0%	-2%	17	1	21%
Cn1c(O)c(N=NC(=O)Cn2c(C(F)(F)F)nc3ccccc32)c2ccccc21	-8%	10%	-14%	-4	-2	20%
COC(=O)c1c(NC(=O)c2cccnc2Cl)sc(C(=O)N(C)C)c1C	7%	-6%	7%	-4	-3	14%
CCC(Cc1ccccc1)NS(=O)(=O)c1csc(C(N)=O)c1 (stereo unspecified)	17%	0%	5%	-14	10	60%
Cc1[nH]c2ccccc2c1/C=N/Nc1nc2ccccc2[nH]1	u	-5%	-10%	112*	43*	3%
